# Shown are actives, neighbours in structure and some others; about 1.6% of the full set was active somewhere.
# eIF4H inh – inhibitors of RNA binding by human eIF4H | eIF4H fluorescence polarization binding assay | inhibition, % at 35 µM | 290,000 compounds, 0.94% hits | AID 2012;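 note: calls also rest on retests at 20 µM and on dose response follow-up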
# MLLE-PAM2 inh – inhibitors of microRNA-mediated deadenylation, human PABP1 MLLE binding | P11940 | GST-MLLE / FITC-PAM2 fluorescence polarization | inhibition, % at 20 µM | 360,000 compounds, 0.36% hits; in the data active = inhibition above about 35%, passing the limit was not always enough;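 note: plate controls were DMSO wells with GST-MLLE for no effect and wells lacking GST-MLLE protein for full effect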
# PERK inhibitor – inhibitors of human PERK kinase | Q9NZJ5 | CHO PERK-DD fusion, SEAP luminescence translation reporter | inhibition, % at 5.6 µM | 220,000 compounds, 0.17% hits | AID 1416;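 active = inhibition above the mean inhibition of all tested compounds plus 3 SD, set separately per screening campaign, cut at about 2.9% in these data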;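 note: PERK kinase domain activated by AP20187 dimerizer at 100 nM; 0% = DMSO with dimerizer and 100% = rapamycin at 8.4 µM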
# PABP polyA inh – blocks human PABP binding to poly(A) RNA; 290,000 compounds, 1% hits; AID 2014; inhibition, % at 35 µM; fluorescence polarization;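 note: calls also rest on retests at 20 µM and on dose response follow-up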
# eIF4E-4G inh – eIF4E/eIF4G interaction inhibition in translation initiation. P63073+Q04637. TR-FRET eIF4E-eIF4GI(517-606) binding, 2 h. inhibition, % at 21.7 µM. 220,000 compounds, 0.37% hits;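 active = inhibition above about 30%, limit read from the data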;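 note: 0% = full FRET control wells and 100% = background wells lacking eIF4GI fragment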
# Active calls of the source: *; ? = inconclusive; nt = no result given; + = active, no number; [ ] = remark or other dose. Unless noted, the rule behind the calls is not given here.
SMILES,eIF4H inh,MLLE-PAM2 inh,PERK inhibitor,PABP polyA inh,eIF4E-4G inh
O=c1[nH]cnc2c1sc1nc(C(F)F)cc(-c3ccccc3)c12,nt,-12,nt,nt,nt
O=C(COC(=O)c1cc(Cl)cc(Cl)c1)NCc1ccco1,nt,-4,nt,nt,nt
O=C(O)c1ccc(N/N=C/c2ccc(F)c(F)c2)cc1,-10,-8,2,-24,-8
COCC(=O)Nc1sc2c(c1C(=O)OC)CCC(C)C2 (stereo not drawn),-7,0,1,-8,3
COC(=O)c1ccc(CSc2nc3ccc(Cl)cc3[nH]2)o1,3,nt,-1,-2,6
CC1CCC(NC(=O)CCS(=O)(=O)c2ccc3c(c2)oc(=O)n3C)CC1 (stereo not drawn),8,14,nt,1,nt
Cc1c(Cl)cccc1NC(=O)CNC(=O)c1ccccc1F,2.4*,5,0,66*,1
O=C(CN1CCN(S(=O)(=O)c2ccccc2F)CC1)Nc1ccnn1C1CCCC1,nt,-1,nt,nt,nt
Cc1ccc(CCNS(=O)(=O)c2ccc3c(c2)NC(=O)C(C)C(=O)N3)cc1 (stereo not drawn),18,2,nt,18,nt
O=C(N/N=C/c1ccc(OC(=O)c2ccccc2Cl)cc1)c1cc(O)cc(O)c1,92*,0,nt,91*,nt
Cc1ccc(S(=O)(=O)CCSc2nc(C)cc(C(F)(F)F)c2C#N)cc1,83*,-19,1,1.4*,11
Nc1nc(COc2ccccc2C=O)nc(Nc2ccccc2)n1,-3,2,-1,8,97*
O=C(/C=C/c1ccc(Br)o1)Nc1nccs1,57*,-1,0,7.4*,-3
Cc1ccc(O)c(NC(=S)NC(=O)/C=C/c2ccccc2)c1,7,41*,nt,17,nt
O=C(O)CSc1cc(C(=O)c2ccccc2O)cn2c(=O)c3c(-c4ccccc4)csc3nc12,68,-23,0,+,17
Nc1nc(Cl)nc2c1ncn2[C@@H]1O[C@H](CO)[C@@H](O)[C@H]1O,-2,3,5.6*,8,-3
O=C(O)Cc1csc(-c2ccc(F)cc2)n1,-6,-5,0,-1,0
O=c1oc(/C=C/c2ccc([N+](=O)[O-])s2)nc2ccccc12,97*,-21,nt,98*,nt
O=C(Nc1nc2c(F)cc(F)cc2s1)c1ccc([N+](=O)[O-])o1,10,0,nt,4,nt
C=CCOc1ccc(/C=C/C(=O)N2CCCN(S(=O)(=O)c3c(C)noc3C)CC2)cc1,nt,-17,nt,nt,nt
N#Cc1c(-c2ccc(F)cc2)cc(-c2cccnc2)nc1N,5,-9,0,0,-18
COc1ccc(/C=C2\SC(=S)N(c3cccnc3)C2=O)cc1,2,18,1,-5,-6
COc1ccc(CCNC(=O)COC(=O)CSc2ccc(C(N)=O)cc2[N+](=O)[O-])cc1OC,nt,19,nt,nt,nt
CCOC(=O)/C(C#N)=C/c1c(Oc2cccc(C)c2)nc2c(C)cccn2c1=O,-8,-13,1,-2,1
FC(F)(F)C(F)(F)C(F)(F)c1nc2nc(Cl)c(Cl)nc2[nH]1,nt,49*,nt,nt,nt
SMILES,eIF4H inh,MLLE-PAM2 inh,PERK inhibitor,PABP polyA inh,eIF4E-4G inh
CCC(=O)NCCn1c(C)cc2ccccc21,106*,22,2,75*,2
CCOC(=O)c1ccc[n+](CC(=O)c2ccccc2)c1,59*,0,0,14*,2
COc1ccc(Cn2c(O)c(C=Nc3ccc(O)cc3)c3ccccc3c2=O)cc1,?,3,-1,-10,-2
N#Cc1ccc(CN2CCN(C(=O)CNS(=O)(=O)c3ccc4c(c3)OCCCO4)CC2)cc1,nt,13,nt,nt,nt
CCOc1ccc(C(=O)NCC(c2cccs2)N(C)C)cc1OCC (stereo not drawn),87*,0,0,-10,2
O=C(NCC1CCCO1)c1nn2c(C(F)(F)F)cc(-c3ccco3)nc2c1Cl (stereo not drawn),2,60,nt,-2,nt
O=c1[nH]c2ccc(Br)cc2c(=O)o1,nt,-47,nt,nt,nt
Nc1ncnc2c1ncn2C1C=C(CO)C(O)C1O (stereo not drawn),nt,3,nt,nt,nt
Cc1ccc(NC(=O)C(C)OC(=O)/C=C/c2ccccc2)cc1S(=O)(=O)N1CCOCC1 (stereo not drawn),nt,-15,nt,nt,nt
Cc1ccn(C)c(=N)c1,+,-89,1,67*,-1
CCN(CC)c1ccc(/C=N/Nc2nn[nH]n2)cc1,51*,-123,-1,9.2*,2
COc1ccc(CN2C(=O)c3cccnc3C2=O)cc1S(=O)(=O)N(C)c1cccc(C)c1,4,-6,nt,2,nt
COC(=O)c1cc2c(C)c(C)c3ccccn3c-2c1C(=O)OC,127,60*,0,120,-18
COc1ccc(-c2ccc(C3C(C#N)=C(N)Oc4n[nH]c(C)c43)o2)cc1 (stereo not drawn),?,-63,0,84*,5
c1csc(C2Nc3cccc4cccc(c34)N2)c1,?,41*,0,?,7
COc1ccc(N2Cc3ccccc3C2=O)cc1,-1,3,nt,3,nt
CCCCOc1[nH]c2nc(-c3ccco3)n(Cc3ccco3)c(=N)c2c1C#N,127*,95,1,118*,13
Cc1cccc(NC(=O)CSc2ccc(-c3cccs3)nn2)c1C,-3,-7,0,-22,3
COC(=O)C1=C(O)/C(=C\c2ccc(OCC(=O)Nc3ccccc3OC)cc2)N=C1C,31,-2,nt,22,nt
CC(C)(C)CN1CCNC(=O)C1CC(=O)NCCN1CCCc2ccccc21 (stereo not drawn),58*,18,0,16,-1
C/C(=N\Nc1ccc(C(=O)O)cc1)c1nc2ccccc2n1C,+,nt,0,116*,-2
O=C(O)CC(NCc1ccco1)C(=O)OCCc1ccccc1 (stereo not drawn),2,5,1,-2,-2
COc1ccc(NC(=O)CSc2nnc(-c3ccco3)c(-c3ccco3)n2)cc1OC,64*,-2,nt,28,nt
CC(C)c1ccc(CN2CCC(n3nccc3NC(=O)C3CCCC3)CC2)cc1,nt,7,nt,nt,nt
CCN(C(=O)COC(=O)C(c1ccccc1)c1ccccc1)c1c(N)n(Cc2ccccc2)c(=O)[nH]c1=O,nt,-16,nt,nt,nt
SMILES,eIF4H inh,MLLE-PAM2 inh,PERK inhibitor,PABP polyA inh,eIF4E-4G inh
CC(=O)NC(c1ccccc1)c1nc(-c2ccc(C)c(C)c2)cs1 (stereo not drawn),nt,-20,nt,nt,nt
Cc1ccsc1C=Nc1ccc(O)cc1,51*,22,1,28,11
Cc1[nH]nc2c1C(c1ccco1)C(C#N)=C(N)O2 (stereo not drawn),7,13,1,29,1
NC1=NC(=O)/C(=C/c2cccc(-c3ccc(S(N)(=O)=O)cc3)c2)S1,90*,1,nt,36*,nt
O=C(CSc1ncnc2sc3c(c12)CCC3)N1CCOCC1,62*,12,nt,31,nt
O=C(COc1ccc(S(=O)(=O)N2CCOCC2)cc1Cl)N1CCCC1,-12,-4,nt,-15,nt

# Screens as filed in PubChem BioAssay.
